# Mcl-1 Bim block = disrupts Bim peptide binding to human Mcl-1 | Bead-based flow cytometry, Bim peptide-Mcl-1 binding | Q07820 | inhibition, % at 10 µM | 0.1% of 190,000 active; in the data active means inhibition above about 40%;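 further: 0% = no compound tracer wells and 100% = peptide blocker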
# 14-3-3 Bad inh = disrupts binding of bovine 14-3-3 zeta to phospho-Bad peptide | P63103 | TR-FRET 14-3-3zeta/Dy647-pBad peptide displacement, 1 h | inhibition, % at 21.7 µM | 0.71% of 220,000 active;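 active means inhibition above about 70%, limit read from the data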;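 further: 0% = full 14-3-3 plus peptide FRET controls and 100% = background without 14-3-3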
# Mcl1 Noxa PPI = disrupts binding of human Mcl-1 to Noxa peptide; AID 1022; 1.5% of 220,000 active; inhibition, % at 21.7 µM; TR-FRET Mcl-1/Noxa peptide binding, 2 h; Q07820;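 active means compounds that cut the protein-peptide binding signal by more than 50% relative to plate controls in a single-dose test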;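 further: His-tagged Mcl-1 with rhodamine Noxa BH3 peptide and terbium anti-His antibody; 0% = Mcl-1 plus Noxa peptide wells and 100% = peptide-only wells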
# MCL1 BIM primary = disrupts human MCL1 binding to BIM-BH3 peptide. AID 2057. GST-MCL1 / FITC-Bim-BH3 fluorescence polarization. inhibition, % at 10.9 µM. Q07820. 0.68% of 320,000 active;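 active means inhibition above the mean inhibition of all tested compounds plus 3 SD, set per campaign, cut at about 40% in these data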;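 further: 0% = DMSO wells and 100% = unlabeled Bim-BH3 peptide control; higher means more loss of mP so more displacement of Bim peptide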
# Mcl1-Bid inh = disrupts binding of human Mcl-1 to Bid peptide | inhibition, % at 21.7 µM | TR-FRET Mcl-1/Bid-Dy647 peptide binding, 1536-well | AID 1021 | Q07820 | 0.97% of 220,000 active;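 active means compounds that cut the binding signal by more than half at the single screening dose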;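 further: His-tagged Mcl-1 with europium anti-His antibody binding Bid BH3 peptide; 0% = Mcl-1 plus peptide wells and 100% = peptide-only wells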
# eIF4E-4G inh = inhibitors of eIF4E and eIF4G interaction in translation initiation | P63073+Q04637 | TR-FRET eIF4E-eIF4GI(517-606) binding, 2 h | inhibition, % at 21.7 µM | 0.37% of 220,000 active | AID 782;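 active means inhibition above about 30%, limit read from the data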;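 further: 0% = full FRET control wells and 100% = background wells lacking eIF4GI fragment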
# Target sequence (P63073 whole entry, looked up, the tested form may be a part): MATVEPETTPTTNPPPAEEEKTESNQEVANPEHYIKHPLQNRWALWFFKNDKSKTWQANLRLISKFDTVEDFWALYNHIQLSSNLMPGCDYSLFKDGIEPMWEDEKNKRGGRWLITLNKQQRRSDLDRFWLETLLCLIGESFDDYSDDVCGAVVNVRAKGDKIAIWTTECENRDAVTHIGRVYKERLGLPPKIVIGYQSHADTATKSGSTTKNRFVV
# Target sequence (Q04637 whole entry, looked up, the tested form may be a part): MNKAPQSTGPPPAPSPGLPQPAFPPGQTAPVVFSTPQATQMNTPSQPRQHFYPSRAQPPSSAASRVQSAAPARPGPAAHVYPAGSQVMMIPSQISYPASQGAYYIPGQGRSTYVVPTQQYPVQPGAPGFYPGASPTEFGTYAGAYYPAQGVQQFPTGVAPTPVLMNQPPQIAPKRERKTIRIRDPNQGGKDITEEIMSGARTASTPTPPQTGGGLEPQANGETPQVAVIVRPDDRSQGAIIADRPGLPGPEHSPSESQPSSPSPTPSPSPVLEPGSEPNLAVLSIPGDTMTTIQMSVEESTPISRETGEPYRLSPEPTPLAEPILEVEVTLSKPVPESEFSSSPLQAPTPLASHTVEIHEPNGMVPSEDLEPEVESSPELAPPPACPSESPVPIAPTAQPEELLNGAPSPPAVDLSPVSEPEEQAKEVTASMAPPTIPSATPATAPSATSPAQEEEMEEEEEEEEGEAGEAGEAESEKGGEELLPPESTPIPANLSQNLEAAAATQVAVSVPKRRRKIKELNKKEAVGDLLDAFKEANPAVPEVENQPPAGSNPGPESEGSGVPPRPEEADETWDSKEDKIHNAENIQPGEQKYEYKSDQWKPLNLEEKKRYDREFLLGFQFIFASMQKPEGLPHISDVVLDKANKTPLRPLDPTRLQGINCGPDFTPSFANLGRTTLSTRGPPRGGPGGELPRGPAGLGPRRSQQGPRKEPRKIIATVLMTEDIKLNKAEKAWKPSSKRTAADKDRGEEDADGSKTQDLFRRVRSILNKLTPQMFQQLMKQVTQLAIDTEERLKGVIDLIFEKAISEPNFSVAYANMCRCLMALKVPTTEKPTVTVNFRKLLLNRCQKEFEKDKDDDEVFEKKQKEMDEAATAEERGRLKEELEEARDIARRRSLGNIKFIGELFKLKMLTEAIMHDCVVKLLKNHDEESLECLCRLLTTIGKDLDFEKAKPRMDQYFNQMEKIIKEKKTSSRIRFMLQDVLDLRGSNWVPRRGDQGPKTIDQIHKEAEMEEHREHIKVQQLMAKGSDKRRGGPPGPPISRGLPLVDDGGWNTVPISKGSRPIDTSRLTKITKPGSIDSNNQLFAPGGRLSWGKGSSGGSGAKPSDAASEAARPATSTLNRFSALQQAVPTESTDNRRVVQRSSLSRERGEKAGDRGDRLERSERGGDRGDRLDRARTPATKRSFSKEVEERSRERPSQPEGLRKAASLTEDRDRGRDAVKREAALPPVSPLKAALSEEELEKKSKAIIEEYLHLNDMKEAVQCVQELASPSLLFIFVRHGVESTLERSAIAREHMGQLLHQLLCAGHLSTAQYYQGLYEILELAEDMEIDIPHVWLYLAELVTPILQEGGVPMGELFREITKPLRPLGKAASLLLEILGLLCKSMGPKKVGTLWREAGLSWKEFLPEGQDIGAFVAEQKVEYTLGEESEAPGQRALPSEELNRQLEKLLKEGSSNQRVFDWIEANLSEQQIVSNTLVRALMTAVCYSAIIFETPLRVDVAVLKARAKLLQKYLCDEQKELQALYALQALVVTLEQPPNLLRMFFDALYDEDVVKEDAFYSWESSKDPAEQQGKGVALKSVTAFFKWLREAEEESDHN
# The depositor's hits bear a star; . = no result shown; ! = not confirmed by another sample; [ ] = dose if it differs, or a comment. An excerpt weighted towards active compounds, which were near 2.6% of everything screened.
SMILES,Mcl-1 Bim block,14-3-3 Bad inh,Mcl1 Noxa PPI,MCL1 BIM primary,Mcl1-Bid inh,eIF4E-4G inh
O=C1C2C3C=CC(C3)C2C(=O)N1CCCCN1C(=O)C2C3C=CC(C3)C2C1=O (configuration not stated),0.0,72.8*,-3.4,4.5,-13.2,46.1*
COc1ccc(Cl)cc1C(=O)NNC(=O)CSc1nnnn1C,0.0,-2.6,-7.2,19.8,-57.7,-1.6
COC(=O)c1cc(NC2c3ncccc3C(=O)N2Cc2ccccc2)cc(C(=O)OC)c1 (configuration not stated),1.0,4.2,9.3,-1.3,9.5,4.0
Cc1ccccc1N/C(=C(/C(Cl)=C(Cl)Cl)[N+](=O)[O-])n1nnc2ccccc21,0.0,53.8,38.2,-0.5,53.9*,-7.0
Cc1ccc2c(c1)c(C)c(C)n2CC(O)Cn1nc(C)c(Br)c1C (configuration not stated),58.0*,-2.5,14.3,-0.6,-17.1,2.1
CCCSc1ccc([C@@H]2[C@@H]3C(=O)N(C)C(=O)[C@@H]3[C@]3(C(=O)OC)CCCN23)cc1OC,.,.,.,7.4,.,.
CN(CC(=O)Nc1ccccc1Br)C(=O)Cn1[nH]c(=O)c2ccccc2c1=O,.,.,.,8.4,.,.
COCCN(CC(=O)Nc1cccc(C)c1C)C(=O)c1oc2c(Cl)cccc2c1C,.,.,.,-1.5,.,.
COc1cc2ccccc2cc1C(=O)OCC(=O)N(CC(C)C)c1c(N)n(Cc2ccccc2)c(=O)[nH]c1=O,.,.,.,3.8,.,.
CC(C)(C)c1nc(SCC(=O)NNC(=O)c2ccccc2)c2ccccc2n1,.,.,.,-2.0,.,.
O=C(Nc1ccc(Cl)cc1)c1cc2c(cc1O)[nH]c1ccccc12,.,1.2,61.5*,-0.5,34.1,2.4
CCC(=O)c1ccc(OCc2ccc(C(=O)c3ccccc3)cc2)cc1,0.0,-0.5,-17.1,2.1,-28.6,-6.2
CC(C)(C)C(=O)NC1CCN(C(=O)N2CCCC2)CC1,-6.0,-2.1,22.5,-1.3,-6.7,-1.6
COc1ccc(OC)c(-c2nc(C(N)=O)c3[nH]c(=O)n(-c4ccc(F)cc4)c3n2)c1,1.0,21.7,66.6*,-2.1,65.7*,-2.4
Clc1ccc(-c2csc(N/N=C\c3cccnc3)n2)cc1,-2.0,76.2*,16.0,5.3,-46.5,21.0
Cc1ccc(S(=O)(=O)N2CCN(C(C)C(=O)Nc3ccccc3-c3ccccc3)CC2)cc1 (configuration not stated),-3.0,6.6,13.2,10.9,-18.0,32.4*[fluorescence artefact?]
CCC(Cc1ccccc1)NC(=O)CSc1ccsc1[N+](=O)[O-] (configuration not stated),-4.0,-7.9,3.2,12.2,-11.2,0.1
CN(CC(=O)Nc1ccc(F)cc1)C(=O)CSc1nc2ncc(Cl)cc2[nH]1,-3.0,7.9,67.3*,0.3,-5.2,-2.3
Cc1ccc(-c2nc(Nc3ccc(N4CCOCC4)cc3)c3ccccc3n2)cc1,.,0.7,64.0*,24.5,-52.0,8.7
CCS(=O)(=O)c1ccc2oc(SCC(=O)NC(C)C3CC4CCC3C4)nc2c1 (configuration not stated),-5.0,1.9,9.1,-1.2,11.2,0.2
COCCn1c(C)cc(C(=O)COC(=O)c2ccc(Cl)c(S(N)(=O)=O)c2)c1C,.,.,.,1.9,.,.
O=C(CC1SC2=NCCN2C1=O)Nc1ccc(Cl)cc1 (configuration not stated),-1.0,-1.9,-1.7,1.7,-21.1,4.5
CC1CCC(C(C)C)C(OC(=O)C[n+]2cc(-c3ccc(Cl)cc3)n3c2CCC3)C1 (configuration not stated),.,-3.4,36.1,8.4,92.1*,2.1
CCOC(=O)c1cc(-c2cccc([N+](=O)[O-])c2)n[nH]1,0.0,80.6*,22.6,2.0,-17.5,0.9
O=C1Nc2cc(Cl)cnc2N2CCCC12 (configuration not stated),1.0,0.8,59.7*,43.0*,-17.3,-0.8
SMILES,Mcl-1 Bim block,14-3-3 Bad inh,Mcl1 Noxa PPI,MCL1 BIM primary,Mcl1-Bid inh,eIF4E-4G inh
O=[N+]([O-])c1ccc(Cl)cc1N/N=C/c1ccncc1,.,.,.,6.2,.,.
O=C(CN1CCN(CCO)CC1)Nc1ccccc1,-1.0,73.3*,37.0,3.9,20.7,3.4
Cc1ccc(-c2nc3cccnc3s2)cc1NC(=O)c1ccco1,.,.,.,-0.5,.,.
Cc1ccc2nsnc2c1NC(=O)c1ccc(-c2cc(Cl)ccc2Cl)o1,2.0,17.9,50.8*,1.7,31.3,-14.1
Clc1ccccc1-c1nc(-c2ccncc2)no1,.,72.9*,9.9,2.2,18.9,6.2
C#CCn1c(=NC(=O)c2cc(Cl)sc2Cl)sc2cc(S(N)(=O)=O)ccc21,-2.0,76.4*,-19.3,-24.4,-177.6,4.4
C#CCOCCOCCOCCNc1nc(N2CCN(C(=O)Cn3cc(CC(C)O)nn3)CC2)nc(N2CCN(C(=O)[C@H](CCCCN)n3cc(CCC(=O)O)nn3)CC2)n1 (some centres not stated),0.0,72.3*,19.2,-0.9,36.9,3.8
CC(=O)Nc1ccc(S(=O)(=O)N2CCN(Cc3csc(C)n3)CC2)cc1,.,.,.,3.6,.,.
Oc1ccc(Cl)cc1/C=C/c1ccc2cccc(O)c2n1,-1.0,-5.5,46.4,.,-38.2,3.8
O=C(c1ccc([N+](=O)[O-])cc1)N1CCC(n2nnc3cc(F)ccc32)CC1,-2.0,-5.2,21.9,2.7,8.8,0.5
N[C@@H](Cc1cc(I)c(Oc2ccc(O)c(I)c2)c(I)c1)C(=O)O,0.0,7.7,105.2*!,16.8,66.2*!,8.8
O=C(O)c1cc(-c2cccc([N+](=O)[O-])c2)n[nH]1,0.0,-7.2,22.5,-2.0,-19.7,0.1
COc1cc(/C=c2\sc3n(c2=O)CCCN=3)ccc1O,0.0,69.5,7.9,-20.4,-17.2,1.2
Cc1cc(CC(=O)O)c2oc(-c3ccoc3)cc(=O)c2c1,.,.,.,47.2*,.,.
CC1CCCCC1NC(=O)COC(=O)c1c2c(nc3ccccc13)/C(=C/c1ccco1)CC2 (configuration not stated),8.0,-14.9,51.9*,-14.5,-46.8,14.9
N=C1S/C(=C\c2ccco2)C(=O)N1c1nccs1,-2.0,-5.9,14.4,22.8,-71.7,-1.2
O=C(Nc1ccc(N2CCOCC2)cc1)c1ccc(Cl)nc1,-3.0,1.2,-7.2,6.1,-34.3,3.3
Cc1ccc(C)c(NC(=O)C2CCCN2/C=C/C(=O)C(F)(F)F)c1 (configuration not stated),-2.0,-5.5,-7.0,-5.0,72.1*,1.0
COc1ccc(O)c(CN2CCN(C/C=C/c3ccccc3)CC2)c1,0.0,73.8*,22.6,5.7,-18.8,-3.9
CCOC(=O)c1nn(-c2ccccc2)c(C#N)c1N,41.0*,-8.8,2.5,14.0,-29.2,-0.7
CCN(CC)c1ccc(NC(=O)c2cnn(CC)c2)cc1,-3.0,-4.9,66.1*,2.3,17.9,9.9
O=C(N/N=C/c1ccco1)c1cccc(N2Cc3ccccc3C2)c1,0.0,21.3,75.2*,20.5,-7.1,7.4
O=C(NNC(=O)c1ccc(O)cc1O)c1ccc(Cl)cc1,6.0,-10.7,31.3,-1.2,56.1*,-2.3

# Screening data: PubChem BioAssay, several laboratories
